Measured values published in PubChem BioAssay (EPA / NIEHS).
The source made the active and inactive calls. Rule for the calls: active = hit-call score of the fitted dose curve at least 0.9, where 1 is the maximum; inactive = score below 0.9.

Experiment: BSK_SAg_Proliferation: Cell Proliferation Assessment in the BioMAP Diversity Plus: SAg Assay (AID 2283095)
Settings: primary human HUVEC with PBMC
Protocol: BSK_SAg is a cell-based, multiplexed-readout assay that uses umbilical vein endothelium and peripheral blood mononuclear cells, a human vascular primary cell co-culture, with measurements taken at 24 hours after chemical dosing in a 96-well plate.BSK_SAg_Proliferation is an assay component in the BSK_SAg assay. It measures protein content, a form of viability reporter, as detected with absorbance signals by Sulforhodamine staining technology. Data from the assay component BSK_SAg_Proliferation was analyzed into 1 assay endpoint. This assay endpoint, BSK_SAg_Proliferation, was analyzed with bidirectional fitting relative to DMSO as the negative control and baseline of activity. Using a type of viability reporter, measures of total protein for gain or loss-of-signal activity can be used to understand the viability at the cellular-level. Furthermore, this assay endpoint can be referred to as a secondary readout, because this assay has produced multiple assay endpoints where this one serves a viability function. To generalize the intended target to other relatable targets, this assay endpoint is annotated to the cell cycle intended target family, where the subfamily is proliferation.
The levels of cell surface (or secreted, indicated by the prefix "s") biomarker endpoints were measured by ELISA. Overt cytotoxicity to cells in confluent adherent cultures (all systems other than the BT system) was assessed by measuring total protein levels using sulforhodamine B (SRB) staining in parallel cultures at the time of biomarker measurements, indicated as SRB endpoints. For proliferation assays for adherent cell types, individual cell types are cultured at sub-confluence and relative cell numbers quantified by SRB staining at time points optimized for each system (48 h: 3C and CASM3C systems; 72 h: BT and HDF3CGF systems; 96 h: SAg system). SRB was performed by staining cells with 0.1% SRB after fixation with 10% TCA and reading wells at 560 nm.Viability and proliferation of PBMC (T cells) was quantified by Alamar Blue reduction for the SAg and BT systems. For PBMC viability (referred to as PBMC Cytotoxicity within the assay endpoint names), cells were plated (75,000/well in a 96-well plate) and then chemical samples added for 1 h before addition of activators, SEB and TSST-1 (20 ng/mL final concentration each). Cells were incubated for 90 h. Then, Alamar Blue (20 uL/well) (Invitrogen, Cat DAL1100) was added for 6 h, and the plates were read with a fluorescence microplate reader at 546/580 nm (excitation/emission). For PBMC proliferation, cells were plated and activated as above but incubated for only 16 h prior to addition of Alamar Blue. Plates were read after 6 h.

outcome, inactive:
O=c1ccc2ccccc2o1
c1ccc2n[nH]nc2c1
CC(C)(O)c1ccc(CNC(=O)c2cccnc2Oc2ccc3nonc3c2)cc1
O=C1CCC(C2CCCCC2)CC1
CCCCOC(=O)c1ccc(O)cc1
CN1C(=O)CC[C@H]1c1cccnc1
CCCC(=O)OCCC(C)C
c1ccc(C[n+]2cccc3ccccc32)cc1
O=C(O)Cn1c(=O)n(Cc2ccc(Br)cc2F)c(=O)c2ccc(Cl)cc21
CCO[Si](CCCNC(N)=O)(OCC)OCC
CCCCCCCCCC(=O)O
C[C@]12CC[C@@H]3c4ccc(O)cc4CC[C@H]3[C@@H]1CCC2=O
O=C(O)c1ccccc1C(=O)OCc1ccccc1
Cc1cc2c(cc1C(F)(F)F)N(C(=O)Nc1ccc(Oc3cccnc3C)nc1)CC2
CC[C@@H]1C[C@H](N(Cc2cc(C(F)(F)F)cc(C(F)(F)F)c2)C(C)=O)c2cc(C(F)(F)F)ccc2N1C(=O)OC(C)C
c1ccc2ccccc2c1
Cc1occc1C(=O)Nc1ccc(C(=O)N2CCC(F)(F)/C(=C\C(=O)N3CCC(N4CCCCC4)CC3)c3ccccc32)cc1
Cc1cccc2ccccc12
CC(O)CC(C)(C)O (stereo not given)
O=C1c2ccccc2C(=O)N1CCc1noc(-c2ccc(CN3CCCCCC3)s2)n1

AC50, active:
C[C@]12CC[C@@H]3c4ccc(O)cc4CC[C@H]3[C@@H]1CC[C@H]2O 12.4 µM
CCCCCCCCOc1ccc(C(=O)c2ccccc2)c(O)c1 15 µM
Cc1ccc2oc(CN(Cc3ccccc3)C(=O)Nc3c(F)cc(F)cc3F)c(-c3ccc(Cl)cc3)c2c1 6.03 µM
COc1ccc2cc(S(=O)(=O)N[C@H](CC(=O)N[C@H](Cc3ccc(CN4[C@H](C)CCC[C@@H]4C)cc3)C(=O)N(C)C(C)C)c3ccc4c(c3)OCO4)ccc2c1 12 µM
CCOC(=O)O[C@H](C)OC(=O)c1ccc2c(c1)cc(C(=O)NC1CCN(C(C)C)CC1)n2Cc1cc(-c2ccc(Cl)s2)on1 2.37 µM
CCCCCCCCCCCC[N+](C)(C)C 6.09 µM
CN(C)c1ccc(C(=C2C=CC(=[N+](C)C)C=C2)c2ccc(N(C)C)cc2)cc1 0.693 µM
Cc1oc2c(NC(=O)c3c(Cl)cccc3Cl)cccc2c1C(C)(C)O 20.6 µM
NC(=O)c1nc(-c2cccc(-c3cc(F)ccc3OCC(F)(F)C(F)(F)F)c2)n[nH]1 26.2 µM
CO[C@H]1/C=C/O[C@@]2(C)Oc3c(C)c(O)c4c(O)c(c(/C=N/N5CCN(C)CC5)c(O)c4c3C2=O)NC(=O)/C(C)=C\C=C\[C@H](C)[C@H](O)[C@@H](C)[C@@H](O)[C@@H](C)[C@H](OC(C)=O)[C@@H]1C 17.6 µM
O=c1[nH]sc2ccccc12 0.77 µM
CC(C)(C)c1csc(-c2cc3cc(OCc4ccccc4CC(=O)O)ccc3o2)n1 20.1 µM
CN(C)C(=O)C1(N2CCCCC2)CCN(CC[C@@]2(c3ccc(Cl)c(Cl)c3)CN(C(=O)c3ccccc3)CCO2)CC1 5.91 µM
CC(C)(C)c1cc(/C=C2\SC(N)=NC2=O)cc(C(C)(C)C)c1O 7.44 µM
CC[C@H](NC(=O)c1cc(F)ccc1NS(=O)(=O)c1cccc2cccnc12)c1ccccc1 22.5 µM
CCCCCCCCCCCO 33.6 µM
Clc1ccccc1C(c1ccccc1)(c1ccccc1)n1ccnc1 9.32 µM
CCCCCCCCCCCCO 30.1 µM
O=c1c(-c2ccc(O)cc2)coc2cc(O)cc(O)c12 15.6 µM
O=C=NCCCCCCN=C=O 15.8 µM
